Measured values: the supplement of paper PMC6555819

Assays:
Assay in all cases: PBM binding z-score (relative to random genomic background probes); higher = stronger binding; sequences stand for … in GC…GCGATTGACAGCGTAGAATGAAGG
[1] = tested on: FXR:RXRa (NR concentration 270 nM, RXRa partner concentration 90 nM)
In short: (§1)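 Binding buffer was PBS pH 7.4 with 2% milk, 0.02% Triton X-100, 1 mM DTT, 0.2 mg/mL BSA and 0.4 mg/ml salmon testes DNA. In it, ligand-free nuclear receptor dimers were incubated 1 h on custom Agilent 4×180K protein-binding microarrays carrying double-stranded probes. Antibodies against each partner (one per run) detected binding, and z-scores were calculated against random background probes after regression normalization of scanned fluorescence.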

[2] = tested on: LXRa:RXRa (NR concentration 270 nM, RXRa partner concentration 90 nM)
In short: as §1

[3] = tested on: LXRa homodimer (NR concentration 270 nM)
In short: as §1

[4] = tested on: LXRb:RXRa (NR concentration 270 nM, RXRa partner concentration 90 nM)
In short: as §1

[5] = tested on: LXRb homodimer (NR concentration 270 nM)
In short: as §1

[6] = tested on: PPARa:RXRa (NR concentration 270 nM, RXRa partner concentration 90 nM)
In short: as §1

[7] = tested on: PPARg:RXRa (NR concentration 180 nM, RXRa partner concentration 90 nM)
In short: as §1

[8] = tested on: PPARg:RXRa 270nM:90nM, anti-RXR (NR concentration 270 nM, RXRa partner concentration 90 nM)
In short: as §1

[9] = tested on: PPARg:RXRa 30nM:10nM, anti-RXR (NR concentration 30 nM, RXRa partner concentration 10 nM)
In short: as §1

[10] = tested on: PPARg:RXRa 90nM:30nM, anti-RXR (NR concentration 90 nM, RXRa partner concentration 30 nM)
In short: as §1

[11] = tested on: PPARg:RXRa DBDmut IVT, anti-RXR (DBD mutation: RXRa K156A/R161A, NR concentration 270 nM, RXRa partner concentration 90 nM)
In short: as §1

[12] = tested on: PPARg:RXRa IVT, anti-PPARg (NR concentration 270 nM, RXRa partner concentration 90 nM)
In short: as §1

[13] = tested on: PPARg DBDmut:RXRa IVT, anti-PPARg (DBD mutation: PPARg1 K132A/R137A, NR concentration 270 nM, RXRa partner concentration 90 nM)
In short: as §1

[14] = tested on: PPARg DBDmut IVT, anti-PPARg (DBD mutation: PPARg1 K132A/R137A, NR concentration 270 nM)
In short: as §1

[15] = tested on: PPARg homodimer (NR concentration 180 nM)
In short: as §1

[16] = tested on: PXR:RXRa (NR concentration 270 nM, RXRa partner concentration 90 nM)
In short: as §1

[17] = tested on: PXR homodimer (NR concentration 270 nM)
In short: as §1

[18] = tested on: RARa:RXR (NR concentration 270 nM, RXRa partner concentration 90 nM)
In short: as §1

[19] = tested on: RARa homodimer (NR concentration 270 nM)
In short: as §1

[20] = tested on: RARb:RXRa (NR concentration 270 nM, RXRa partner concentration 90 nM)
In short: as §1

Row | Sequence | PBM binding z-score [1] | PBM binding z-score [2] | PBM binding z-score [3] | PBM binding z-score [4] | PBM binding z-score [5] | PBM binding z-score [6] | PBM binding z-score [7] | PBM binding z-score [8] | PBM binding z-score [9] | PBM binding z-score [10] | PBM binding z-score [11] | PBM binding z-score [12] | PBM binding z-score [13] | PBM binding z-score [14] | PBM binding z-score [15] | PBM binding z-score [16] | PBM binding z-score [17] | PBM binding z-score [18] | PBM binding z-score [19] | PBM binding z-score [20]
1 | TCATATAGGTAAAGGTGTAAGTCGAACGATATGA | 0.564 | 0.266 | -0.224 | 0.356 | -0.187 | 1.81 | 3.01 | 3.83 | 4.04 | 4.1 | 3.51 | 3.04 | 1.38 | 0.989 | 0.612 | 0.127 | -0.297 | 0.259 | 0.411 | 0.413
2 | TCGAGTAGGTTAGTCGGGGCATTGAGCCAACATA | -0.211 | -0.326 | -0.78 | 0.048 | -1.23 | 0.416 | -0.175 | 0.835 | 1 | 0.777 | 2.07 | 2.19 | -0.804 | -1.03 | -0.25 | -0.121 | -0.392 | 0.186 | -0.979 | 0.355
3 | TCATAAAGGTAAAAGGTGAAAGTCGGTGTGGTAA | 3.11 | 2.59 | 0.231 | 2.75 | 0.0475 | 5.08 | 6.24 | 6.25 | 6.38 | 6.73 | 3.49 | 3.5 | 0.634 | 0.86 | 2.26 | 2.56 | 0.65 | 4 | 1.25 | 2.54
4 | TAATATAGGTAAAGGTGAAAGTCGAACGATATGA | 1.14 | 1.33 | 0.478 | 1.55 | 0.351 | 4.23 | 6.52 | 6.14 | 4.8 | 6.35 | 6.04 | 6.44 | 2.33 | 2.3 | 2.1 | 1.02 | 0.701 | 1.8 | 1.92 | 2.03
5 | CCTAGCAGGCCTGGGTCACTCAAGCATTTCGCTT | 0.369 | 0.545 | -0.474 | 0.861 | -0.369 | 1.34 | -0.336 | 0.314 | -0.828 | -0.485 | 0.171 | 0.217 | -1.39 | -1.28 | 0.279 | 0.53 | -0.661 | 1.16 | 0.152 | 1.43
6 | GCCAGCAGGCCATTTGGGTCACTCAATGACGGGC | 0.0652 | -0.0507 | -0.664 | -0.289 | -1.29 | 1.02 | 0.451 | 0.16 | -0.483 | -0.357 | 0.295 | 1.48 | -0.593 | -1.66 | -0.218 | 0.499 | 0.123 | 0.783 | -1.21 | 1.49
7 | CCGACTGGGGCATAAGGTTACCGTAAGCCAGCCC | 0.834 | 0.933 | -0.596 | 0.83 | -1.46 | 2.03 | 2.33 | 3.5 | 1.26 | 3.13 | 3.14 | 3.4 | -0.802 | -1.39 | 0.271 | 0.55 | -0.911 | 1.66 | -0.61 | 1.98
8 | CCTACTGGGCCATTCCGAGGTCATTGATCATATG | 2.71 | 3.36 | 4.85 | 3.28 | 0.27 | 3.5 | 1.58 | 2.59 | 0.281 | 1.54 | 4.18 | 4.34 | 0.312 | -0.485 | 1.24 | 4.4 | 4.22 | 3.88 | 0.0189 | 2.63
9 | GCTTACGGGTCAAAGGTTATAGAATGAATAGAAT | 7.46 | 6.03 | 0.9 | 5.71 | 0.667 | 7 | 11.4 | 9.46 | 10.1 | 10.7 | 4.71 | 5.44 | 1.37 | 1.09 | 1.73 | 6.07 | 0.466 | 8.42 | 0.715 | 4.59
10 | CGAACGAGGGCATGAATTGATAGCAAATGCCGAT | -0.0699 | -0.102 | -0.436 | -0.0113 | -0.655 | 0.924 | 0.992 | 0.623 | 0.00744 | 0.388 | 2.65 | 1.53 | 0.103 | -0.47 | 0.00872 | 0.118 | -0.261 | 0.259 | -0.227 | 1.72
11 | CCAGACAGTTGAAAGGTAACTCAGTCTGGTACGC | 0.192 | 0.408 | -0.24 | 0.365 | -0.0531 | 1.47 | 0.992 | 1.75 | 0.231 | 0.964 | 0.0148 | 0.0044 | -0.176 | -0.589 | 0.762 | 0.219 | 0.144 | 0.485 | 0.568 | 0.56
12 | AATACAGGGTCATCGTAGGCCACAGTACGCACAG | 7.48 | 6.72 | 3.33 | 4.97 | 1.33 | 5.98 | 7.16 | 6.32 | 2.8 | 5.05 | 3.1 | 4.6 | 2.5 | 1.08 | 2.97 | 5.59 | 0.511 | 5.47 | 1.06 | 4.59
13 | ATCGAAAGGTCGAGGTGCGTATAGAGAAAGGGAA | 3.98 | 3.27 | -0.147 | 2.47 | 0.277 | 4.37 | 2.48 | 3.13 | 1.09 | 2.17 | -0.194 | 1.03 | 0.819 | 0.0547 | 1.09 | 2.33 | 0.0206 | 3.2 | 0.4 | 3.98
14 | AGAATGAGGTTACCAAAGACCAGGGAAACGCTTG | 1.97 | 4.34 | -0.091 | 1.87 | -0.385 | 3.27 | 2.53 | 2.62 | 0.863 | 1.86 | 3.86 | 3.33 | 0.85 | 0.62 | 0.291 | 1.22 | -0.349 | 2.06 | -0.134 | 2.11
